This note sets out measurements from article PMC4336329 (PLoS ONE, 2015).

Each structure is given as a SMILES string. Hit rate of the full screen: of about 310,000 compounds, about 14,000 (4.5%) showed an effect of 50% or more. The effect is printed as a negative number. For the sample, strong results were picked, then their nearest neighbours and some compounds at random.
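Also: peak tail current of the secondary pulse compared with the same well before compound.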

The target of the test is human ether-à-go-go-related gene (hERG) potassium channel (human, UniProt Q12809). As to the kind of experiment: primary screen, population patch clamp on CHO cells stably expressing hERG; higher = less effect of the substance.
human ether-à-go-go-related gene (hERG) potassium channel, sequence (Q12809 whole entry, looked up): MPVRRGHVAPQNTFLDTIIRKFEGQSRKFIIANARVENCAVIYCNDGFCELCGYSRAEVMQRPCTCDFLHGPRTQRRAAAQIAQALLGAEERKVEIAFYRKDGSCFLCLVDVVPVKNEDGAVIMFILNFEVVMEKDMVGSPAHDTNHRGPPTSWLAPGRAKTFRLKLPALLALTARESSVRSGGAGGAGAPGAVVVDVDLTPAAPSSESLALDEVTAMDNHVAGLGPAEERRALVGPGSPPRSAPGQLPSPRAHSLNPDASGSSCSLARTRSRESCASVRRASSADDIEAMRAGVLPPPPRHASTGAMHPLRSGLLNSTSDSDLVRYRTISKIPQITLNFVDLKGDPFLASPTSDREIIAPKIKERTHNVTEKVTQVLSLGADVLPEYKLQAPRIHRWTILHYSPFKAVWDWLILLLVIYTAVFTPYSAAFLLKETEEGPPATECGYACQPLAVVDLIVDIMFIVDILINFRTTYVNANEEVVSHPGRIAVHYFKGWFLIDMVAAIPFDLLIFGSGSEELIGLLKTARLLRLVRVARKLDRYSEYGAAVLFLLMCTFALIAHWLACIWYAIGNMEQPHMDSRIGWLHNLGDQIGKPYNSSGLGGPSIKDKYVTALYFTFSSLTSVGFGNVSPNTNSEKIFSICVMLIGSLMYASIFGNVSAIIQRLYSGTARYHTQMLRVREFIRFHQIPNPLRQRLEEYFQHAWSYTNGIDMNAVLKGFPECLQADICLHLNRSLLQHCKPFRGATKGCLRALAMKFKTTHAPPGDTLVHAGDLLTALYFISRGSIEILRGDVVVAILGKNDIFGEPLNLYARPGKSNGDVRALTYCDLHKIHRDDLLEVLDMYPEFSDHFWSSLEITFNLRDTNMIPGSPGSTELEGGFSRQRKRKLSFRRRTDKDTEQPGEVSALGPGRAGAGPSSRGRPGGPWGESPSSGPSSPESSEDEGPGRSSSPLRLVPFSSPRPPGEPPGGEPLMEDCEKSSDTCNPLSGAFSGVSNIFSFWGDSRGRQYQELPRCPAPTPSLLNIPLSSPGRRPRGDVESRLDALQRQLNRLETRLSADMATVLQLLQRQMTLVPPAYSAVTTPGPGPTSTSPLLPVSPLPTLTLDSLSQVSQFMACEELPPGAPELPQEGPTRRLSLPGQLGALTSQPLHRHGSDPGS
Regarding `CN1C(=O)NC(c2ccccc2Cl)C2=C1CC(C)(C)CC2=O` (centres unmarked), the “hERG current change (%, negative = inhibition) at 10uM” value is recorded as 5.71%.
To `N#Cc1nc(-c2ccccc2Cl)oc1N1CCOCC1` belongs -4.51%.
In the case of `COc1ccc(N2CCN(C(=O)c3ccc(SC)cc3OC)CC2)cc1`, the “hERG current change (%, negative = inhibition) at 10uM” value was -55.3%.
Regarding `CCCN1CCC(=O)N([C@H](CO)CC(C)C)CC1`, the “hERG current change (%, negative = inhibition) at 10uM” value was 20%.
As for `COc1cccc(CSc2nnnn2-c2ccc(O)cc2)c1`, the “hERG current change (%, negative = inhibition) at 10uM” value amounted to -18.5%.
In the case of `O=C(N/C(=C\c1ccc(F)cc1)C(=O)N1CCOCC1)c1ccccc1`, the “hERG current change (%, negative = inhibition) at 10uM” value was -32%.
Take `O=C(Cc1cccs1)Nc1cc(S(=O)(=O)N2CCCCC2)ccc1Cl`: the “hERG current change (%, negative = inhibition) at 10uM” value was -0.378%.
The same measure for `CNC(=O)Nc1ccc(Cl)cc1`: 7.56%; for `C/C(=N\Nc1ccc([N+](=O)[O-])cc1)c1ccc(N2CCOCC2)cc1`: 4.46%; for `COc1ccc2c(c1)nc(SCC(=O)C(C)(C)C)n2C`: -2.82%.
On to `Cc1cc(C)cc(NC(=S)N2CCN(c3ncccn3)CC2)c1`, for which the “hERG current change (%, negative = inhibition) at 10uM” value was 13%.
The same measure for `O=C(CN1CCN(S(=O)(=O)c2ccc(F)cc2)CC1)Nc1ccc2c(c1)OCO2`: -40.6%; for `CSc1ccccc1NC(=O)COc1ccccc1C`: 6.39%.
The same measure for `CCCCc1cc(=O)oc2c(C)c(OCC(=O)N3CCC(C(=O)O)(c4ccccc4)CC3)ccc12`: 6.82%; for `Cc1cc(C)cc(OCC(=O)NNC(=O)c2cc(C)[nH]n2)c1`: 13.9%; for `Cc1ccc(S(=O)(=O)NCC(=O)OCc2cc(=O)oc3cc(C)ccc23)cc1`: -3.27%.
`CCOc1ccccc1CNC(=O)C1CCCN(c2nnc(C)c3c(C)n(-c4ccccc4)nc23)C1` (centres unmarked): the “hERG current change (%, negative = inhibition) at 10uM” value was found to be 4.08%.
To `O=C(CSc1nc2ccccc2s1)NCCOc1ccc(Cl)cc1` belongs -3.32%; to `CNC(=S)NNC(=O)c1ccc(N(C)C)cc1`, 0.516%; to `Cc1nonc1NC(=O)CSc1nc2cc(Cl)ccc2c2c1CCCC2`, 2.15%.
Consider `COc1ccc(S(=O)(=O)NCC(c2ccc(F)cc2)N2CCN(C)CC2)cc1` (centres unmarked), for which the “hERG current change (%, negative = inhibition) at 10uM” value is on record as -36.4%.
Consider `O=C(CSc1nc2[nH]ncc2c(=O)n1-c1ccccc1)c1ccc2c(c1)OCCO2`, for which the “hERG current change (%, negative = inhibition) at 10uM” value was -6.39%.
In the case of `COc1ccc2oc(C(=O)OCc3nnc(-c4ccccc4)o3)c(C)c2c1`, the “hERG current change (%, negative = inhibition) at 10uM” value was found to be 19.8%.
As for `CC(C)(C)NC(=O)Cn1c(SCC(=O)NCc2cccs2)nc2ccccc21`, the “hERG current change (%, negative = inhibition) at 10uM” value is on record as 6.18%.
Take `CC(=O)c1cccc(CN2CCN(Cc3ccccc3)C(CCO)C2)c1` (centres unmarked): the “hERG current change (%, negative = inhibition) at 10uM” value was -1.84%.
To `COc1ccccc1C1Nc2cccc3cccc(c23)N1` belongs -50.7%; to `COc1ccc(C2CC(c3cccs3)=NN2C(=O)CSc2nnc(N)s2)cc1OC` (centres unmarked), -4.6%.
As to `Cc1ccccc1N1C(=O)C(Oc2ccc(Cl)cc2)C1CNC(C)(C)C` (centres unmarked), the “hERG current change (%, negative = inhibition) at 10uM” value is -39.5%.
Turning to `Cc1ccc(NC2=NC(c3ccc(F)cc3)n3c(nc(C)cc3=O)N2)c(C)c1` (centres unmarked), the “hERG current change (%, negative = inhibition) at 10uM” value was 21.8%.
Turning to `Oc1c(C(c2cccs2)N2CCN(c3ccc(F)cc3)CC2)sc2ncnn12` (centres unmarked), the “hERG current change (%, negative = inhibition) at 10uM” value was -66%.
The same measure for `CC1CN(C(=O)CCC(=O)NC2CCCCC2)c2ccccc2S1` (centres unmarked): -19.5%; for `O=C(CSc1nc2ccccc2c(=O)n1CCCN1CCOCC1)N1CCN(c2ccccc2)CC1`: -70.6%; for `COCCN1CN=C(NS(=O)(=O)c2ccc(C)cc2)NC1`: 16.3%.
The same measure for `CC(C)(C)NC(=O)C(OC(=O)c1cccs1)c1ccccc1` (centres unmarked): 58.8%.
To `COc1ccc(CN(C)CC2CCCN(CCc3ccccc3C)C2)cc1O` (centres unmarked) belongs -53.8%; to `CS(=O)(=O)c1ccc2nc(NC(=O)c3ccc(N4CCCC4=O)cc3)sc2c1`, 13.3%; to `CC(=O)N1c2ccc(S(=O)(=O)N3CCCC3C(=O)NCc3ccccc3Cl)cc2CC1C` (centres unmarked), -40%.
In the case of `COc1ccc2c(=O)cc(-c3cccnc3)oc2c1OC`, the “hERG current change (%, negative = inhibition) at 10uM” value is given as 8.9%.
`O=c1c2cnn(-c3ccccc3)c2ncn1Cc1ccco1`: the “hERG current change (%, negative = inhibition) at 10uM” value is reported as -7.57%.
The same measure for `CN(Cc1cc2ccccc2[nH]c1=O)C(=O)COc1ccccc1`: -8.32%; for `CCN(CC)CCCNC(=O)c1cn(CCOC)c(=O)c2c1c1ccccc1n2C`: -0.445%.
The same measure for `CCn1c(SCC(=O)c2cccs2)nnc1-c1ccco1`: -2.68%.
Regarding `CCn1c(N2CCN(C(=O)C34CC5CC(CC(C5)C3)C4)CC2)nc2ccccc21`, the “hERG current change (%, negative = inhibition) at 10uM” value is given as -37.9%.
As to `CCc1nnc2n1N=C(c1ccc(Cl)cc1)CS2`, the “hERG current change (%, negative = inhibition) at 10uM” value was 8.48%.
Take `Cn1ncc(Oc2ccc([N+](=O)[O-])cc2)c(Cl)c1=O`: the “hERG current change (%, negative = inhibition) at 10uM” value is -71.2%.
On to `COc1ccccc1C(CNC(=O)c1ccc(-c2ccccc2Cl)o1)N1CCCC1` (centres unmarked), for which the “hERG current change (%, negative = inhibition) at 10uM” value was -72.2%.
To `Cc1nc2ccccc2n1CCOc1ccc([N+](=O)[O-])cc1` belongs -73.8%.
In the case of `CCN(CC(=O)NCc1ccc(F)cc1)C(=O)c1ccc(Cl)cc1`, the “hERG current change (%, negative = inhibition) at 10uM” value is -23.7%.
Consider `C(=N\Nc1nc(-c2ccccn2)nc2ccccc12)/c1ccccc1`, for which the “hERG current change (%, negative = inhibition) at 10uM” value is listed as 12.3%.
To `Cc1cccc(N2CCN(Cc3nc(-c4cccc(Cl)c4)oc3C)CC2)n1` belongs -21%; to `O=C(Nc1ccnn1C1CCN(Cc2ccccn2)CC1)c1cccc(F)c1`, -7.3%; to `Cc1ccc2nc(CCl)[n+]([O-])c(-c3ccccc3)c2c1`, 1.16%.
`CCCCn1nc(NC(=O)CCC)c2cc3cc(OC)ccc3nc21`: the “hERG current change (%, negative = inhibition) at 10uM” value is given as -3.42%.
The same measure for `Cc1c(C)c2ccc(OC(C)C(=O)NC3CCN(Cc4ccccc4)CC3)cc2oc1=O` (centres unmarked): -54.2%; for `COc1cc2c(cc1OC)CN(C(=O)CNC(=O)c1ccc(OC(F)F)cc1)CC2`: -52.5%; for `C=CCOC(=O)C1=C[C@@H](c2coc3ccccc3c2=O)C[C@@H](OCc2ccc(CO)cc2)O1`: -40.9%.
To `COc1ccc(OC)c(NC(=O)c2nc(-c3ccccc3)oc2C)c1` belongs -6.31%; to `COc1ccc(Br)c(C(=O)NNC(=O)c2ccc(NS(=O)(=O)c3cccs3)cc2)c1`, 12.6%.
On to `COc1ccccc1NC(=O)Nc1cccc(C(=O)O)c1`, for which the “hERG current change (%, negative = inhibition) at 10uM” value is on record as 17.5%.
For `Cc1onc(-c2c(F)cccc2Cl)c1C(=O)NCc1cccs1`, the “hERG current change (%, negative = inhibition) at 10uM” value was -21.2%.
The same measure for `O=[N+]([O-])c1ccc(NC(=S)N2CCN(c3ccccc3)CC2)cc1`: -11.4%.
Regarding `Cc1ccc(C)c(S(=O)(=O)Nc2ccc(C(N)=O)cc2)c1`, the “hERG current change (%, negative = inhibition) at 10uM” value is given as 14.9%.
On to `CCOc1ccccc1CN1CCC(O)CC1`, for which the “hERG current change (%, negative = inhibition) at 10uM” value is 12.1%.
The same measure for `CCC1=NC(c2ccccc2OC)N(O)C1(C)C` (centres unmarked): 15.9%; for `CSc1c(CC(=O)Nc2ccccc2Cl)n(Cc2ccccc2)c2ccccc12`: 8.86%; for `Cn1nc(C(=O)NNC(=O)CCc2ccccc2Cl)c2ccccc2c1=O`: -53.9%.
The same measure for `CCOC(=O)c1[nH]c2ccccc2c1NC(C)=O`: -3.18%; for `Cc1ccc(S(=O)(=O)N2CCCC2)cc1C(=O)NCc1ccccc1CN1CCCC1`: -52.3%.
Consider `Cc1c(C(=O)Nc2c(C)n(C)n(-c3ccccc3)c2=O)oc2ccc(Cl)cc12`, for which the “hERG current change (%, negative = inhibition) at 10uM” value is -51.3%.
With `C=CC[n+]1c(C)csc1Nc1cccc(Br)c1.[Br-]`, the “hERG current change (%, negative = inhibition) at 10uM” value is -6.64%.
The same measure for `CCN(CC)CCN(Cc1cc2cc3c(cc2[nH]c1=O)OCCO3)C(=O)NC1CCCCC1`: -28.7%; for `Cc1nc2ccc(C(=O)N/N=C/c3ccccc3O)cc2[nH]1`: 9.25%; for `CCCCc1nc(N2CCNCC2)c(C#N)c2c1CSC(C)(C)C2`: -64.7%.
The same measure for `COc1nnc(-c2ccc(C)c(S(=O)(=O)NCCO)c2)c2ccccc12`: -14.6%.
Consider `Cc1ccc(/C=C(/C#N)c2nc(CCN3C(=O)c4ccccc4C3=O)cs2)cc1`, for which the “hERG current change (%, negative = inhibition) at 10uM” value stood at 21.6%.
On to `Cc1ccc(N(C(=O)c2nsc(Cl)c2Cl)C(C(=O)NC2CCCC2)c2ccc(O)cc2)cc1C` (centres unmarked), for which the “hERG current change (%, negative = inhibition) at 10uM” value is 9.52%.
The same measure for `CCC[C@@H](CNC)NC[C@H](Cc1ccccc1)NCCCCc1ccccc1`: -6.02%.
The same measure for `O=C(CN(C(=O)c1csnn1)c1ccc(F)cc1)NCc1ccc2c(c1)OCO2`: 9.12%; for `Cc1ccc2c(C)c(C(=O)Nc3c(C)n(C)n(-c4ccccc4)c3=O)oc2c1`: -2.96%.
On to `Cc1ccc(N/C(N)=N/c2nc(C)cc(N3CCCCC3)n2)c(C)c1`, for which the “hERG current change (%, negative = inhibition) at 10uM” value was -83%.
The same measure for `O=C(Nc1ccccc1N1CCCC1)c1ccc([N+](=O)[O-])o1`: 5.51%.
As to `O=C(NCc1cccnc1)c1cc(Sc2ccccc2Cl)nc2ccccc12`, the “hERG current change (%, negative = inhibition) at 10uM” value was -5.45%.
Consider `CCn1c(CNC(=O)c2ccccc2Br)nnc1SCC(=O)NC1=NCCS1`, for which the “hERG current change (%, negative = inhibition) at 10uM” value turned out to be 27.9%.
To `Cc1c(Cl)cccc1NC(=S)/C(=C(\[O-])c1ccc(Cl)s1)[n+]1ccccc1` belongs 3.76%; to `O=C1C=C(NCc2ccc(Cl)cc2)CCC1`, -25.2%.
Consider `COc1cc(NC(=O)C(c2ccccc2)c2ccccc2)c(C(=O)O)cc1OC`, for which the “hERG current change (%, negative = inhibition) at 10uM” value was determined as 16.7%.
Regarding `COc1ccccc1C1OC(c2cccc([N+](=O)[O-])c2)=NN1C(C)=O` (centres unmarked), the “hERG current change (%, negative = inhibition) at 10uM” value is -62%.
To `O=C(O)/C=C\C(=O)N1CCc2ccccc21` belongs 27.9%; to `O=C(Nc1ccc(F)cc1F)c1ccc2c(c1)OCCO2`, 15.4%; to `COC(=O)Cn1cnc2c(C#N)c3n(c2c1=O)CCCCC3`, -8.01%.
For `Cc1ccc(NC(=O)COC(=O)[C@H](C)NC(N)=O)c(C)c1`, the “hERG current change (%, negative = inhibition) at 10uM” value came to 15.1%.
For `O=P(Nc1c(Cl)cccc1Cl)(c1ccccc1)c1nc2c(s1)CCCC2` (centres unmarked), the “hERG current change (%, negative = inhibition) at 10uM” value is on record as 10%.
